High-throughput results from PubChem BioAssay.
Rows were chosen to be rich in hits. Some 3.4% of all compounds tested hit in one or more screens of this group.
APP 5'UTR act: APP 5'UTR luciferase reporter activation; SH-SY5Y APP 5'UTR luciferase reporter, luminescence; zero percent = DMSO vehicle wells; activation, % at 2 µM; hit rate 1% among 190,000;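 active = activation above a set limit, based on mean plus 3 SD of controls, cut at about 140% in these data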
NF-kB expr up: compounds increasing NF-kB expression in human neuronal cells; AID 1239; hit rate 1.6% among 190,000; fold change at 12.5 µM; NF-kB reporter expression; hits give high values; in the data active = fold change above about 3.3
ssDAF-12 act: activators of S. stercoralis DAF-12 nuclear receptor | activation, % at 6.8 µM | HEK293 ssDAF-12/GRIP1 lit1-tk-luc reporter, luminescence; % of 3 µM dafachronic acid response | AID 652126 | hit rate 1% among 370,000;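 active = activation above the mean over all tested compounds plus 3 SD, cut at about 0.9% in these data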;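 note: 0% = DMSO-only wells and 100% = 3 µM delta7-dafachronic acid wells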
hcDAF-12 act: activates DAF-12 receptor from parasite H. contortus | HEK293 hcDAF-12 lit1-tk-luc reporter, luminescence; 0% DMSO, 100% Δ7-dafachronic acid | activation, % at 6.8 µM | hit rate 1.4% among 370,000 | AID 652067;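 active = activation above the mean of all tested compounds plus 3 SD, cut at about 5.5% in these data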;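 note: 100% = response to 3 µM Δ7-dafachronic acid high control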
hgDAF12 agonist: agonists of H. glycines DAF-12 nuclear receptor | HEK293 GAL4-hgDAF12 UAS-luciferase reporter, agonist luminescence; normalized to butyrate control | activation, % at 6.8 µM | hit rate 1.8% among 370,000;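 active = activation above a cutoff set at the mean of all screened compounds plus 3 SD, cut at about 10% in these data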;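 note: 0% = DMSO wells and 100% = sodium butyrate wells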
hgDAF12 ag: confirmation of H. glycines DAF-12 agonists; shares compounds with hgDAF12 agonist; HEK293 GAL4-hgDAF12 luciferase reporter, agonist mode; percent of butyrate response; activation, % at 6.8 µM; hit rate 80% among 3,300; AID 743050;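 active = mean activation over triplicate wells above the hit cutoff derived from the earlier primary screen, cut at about 11% in these data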;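 note: 0% = DMSO low control and 100% = 2 mM sodium butyrate high control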
LXRb DAF12 ctr: activates human LXR-beta, counter-screen for DAF-12 agonists; HEK293 Gal4-LXR luciferase reporter, 24 h; activation, % at 6.8 µM; 3,300 tested, under 10 active; shares compounds with hgDAF12 agonist;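 active = mean activation of the triplicate above a set limit carried over from the primary screen, none filed active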
Target sequence (P55055 whole entry, looked up, the tested form may be a part): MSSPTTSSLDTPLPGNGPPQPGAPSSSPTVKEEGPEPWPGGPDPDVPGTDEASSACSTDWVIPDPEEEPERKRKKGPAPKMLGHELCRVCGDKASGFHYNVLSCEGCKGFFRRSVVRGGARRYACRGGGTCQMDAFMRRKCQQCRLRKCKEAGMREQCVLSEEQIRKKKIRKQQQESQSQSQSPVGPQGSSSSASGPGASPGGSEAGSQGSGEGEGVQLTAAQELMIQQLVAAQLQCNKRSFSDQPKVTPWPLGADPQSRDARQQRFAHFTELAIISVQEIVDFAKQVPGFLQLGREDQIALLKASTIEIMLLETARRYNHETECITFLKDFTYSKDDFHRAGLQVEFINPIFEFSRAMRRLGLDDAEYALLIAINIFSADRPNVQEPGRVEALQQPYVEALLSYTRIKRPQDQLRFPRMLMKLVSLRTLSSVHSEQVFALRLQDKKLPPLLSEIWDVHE
* marks the source's active call; other numbers are inactive results; . = no result shown.

SMILES	APP 5'UTR act	NF-kB expr up	ssDAF-12 act	hcDAF-12 act	hgDAF12 agonist	hgDAF12 ag	LXRb DAF12 ctr
COC(=O)c1cccc(NC(=O)COC(=O)CSc2nc(C)cc(C)n2)c1	-10.2	1.28	-0.7	-0.8	2.3	.	.
O=C(NCc1ccccc1Cl)O[C@H]1CC[C@@]23CCCN2C(=O)CCC[C@H]3C1	.	.	-1.8	-0.3	-1.2	.	.
NC(=O)c1ccccc1OCC(=O)Nc1ccc2c(c1)CCC2	.	.	-0.9	1.2	6.4	.	.
CC(=O)Nc1ccc2c(c1)C(=O)c1ccccc1C2=O	185.8*	3.86*	0.5	6.5*	14.3*	17.7*	0.8
COc1ccccc1C(C(C(=O)c1ccccc1)N1CCOCC1)N1CCOCC1 (configuration not stated)	.	.	-0.2	2.5	13.6*	-0.4	0.0
O=C(Nc1ccc(NC(=O)c2ccccc2F)cn1)c1ccco1	.	.	0.2	3.0	14.4*	10.3	0.6
O=C(Nc1ccc(Cl)cn1)c1cccc(F)c1	54.5	3.56*	-0.3	3.5	17.2*	16.8*	0.7
CCOc1ccc(N2C(=O)c3ccccc3C2O)cc1 (configuration not stated)	74.1	2.47	-0.4	3.7	20.1*	9.4	0.4
CCOc1cc(/C=N/NC(=O)Nc2ccccc2)ccc1O	68.8	2.8	3.8*	6.1*	13.4*	11.4*	0.4
CC1CC1c1ccc(/C=C(\C#N)C(=O)Nc2ccc(Cl)cc2)o1 (configuration not stated)	115.7	1.1	-0.3	2.5	13.8*	14.5*	0.6
C/C(N)=C(/C#N)C(=O)CSc1nnc(-c2ccccc2Br)o1	198.2*	5.46*	0.2	3.0	14.4*	17.1*	1.1
CCOC(=O)C(Cc1ccccc1)P(=O)(OCC)OCC (configuration not stated)	.	.	-1.6	-1.1	1.7	.	.
COC(=O)[C@H](C(C)C)N(CCCc1cn(Cc2ccccc2)nn1)S(=O)(=O)c1ccccc1Br	.	.	-1.8	-3.8	-5.2	.	.
O=C(Nc1cc(-c2ccccc2)[nH]n1)c1ccccc1	.	.	-0.4	4.3	13.5*	15.9*	0.8
Cc1cc2nc(-c3cccc(Cl)c3)c(Cc3cccc(Cl)c3)n2c(C)c1Br	.	.	0.3	3.1	1.8	.	.
O=C(Nc1ccc(F)cc1)/C(Cl)=C/c1ccccc1	188.2*	7.27*	2.2*	5.4	24.6*	20.0*	1.0
Oc1ccc(/C=N/NC(=S)NC2CC3CCC2C3)cc1 (configuration not stated)	.	.	-1.0	0.8	8.5	.	.
CCN(CC(=O)Nc1ccc2c(c1)OCCO2)C(=O)/C=C/c1cccc(OC)c1OC	.	.	-0.4	0.9	5.5	.	.
O=C(Nc1nc2ccc(Br)cc2s1)c1ccco1	.	.	0.8	6.1*	13.3*	17.1*	1.0
Cc1oc2cc(O)ccc2c(=O)c1-c1cnn(-c2ccccc2)c1	20.4	2.01	-1.5	-0.2	0.5	.	.
CN[C@H]1C[C@H]2c3[nH]c4c(-c5cccc(C)c5)cccc4c3CCN2C(=O)[C@H]1[C@H](C)O	.	.	-1.1	1.8	-1.3	.	.
COc1ccc(C2C(C(=O)N3CCCCC3C)CC(=O)N2c2ccc(OC)cc2)cc1 (configuration not stated)	.	.	-0.2	-3.1	-1.1	.	.
CC(C)(C)OC(=O)N1Cc2cc3ccccc3nc2C1	.	.	0.4	2.9	16.3*	12.9*	0.5
C[C@H]1COc2c3ccccc3nn21	.	.	-0.8	1.7	-0.1	.	.
Cc1nc2c(oc3ccccc32)c(=O)o1	22.7	1.33	0.0	6.1*	13.7*	9.1	0.2
SMILES	APP 5'UTR act	NF-kB expr up	ssDAF-12 act	hcDAF-12 act	hgDAF12 agonist	hgDAF12 ag	LXRb DAF12 ctr
O=C(NC1CCCC1)C1C(c2ccccc2)=Nc2ccccc2N1C(=O)c1ccc(C(F)(F)F)cc1 (configuration not stated)	.	.	-0.4	-1.4	5.0	.	.
O=C(CCCc1ccncc1)c1ccccc1	.	.	-0.3	1.1	13.4*	9.4	0.3
O=C(Nc1ccc(N2CCCC2)c(Cl)c1)c1cccs1	234.6*	7.43*	0.3	4.8	19.9*	18.7*	0.8
N/C(=N\OC(=O)c1ccncc1)c1cccc([N+](=O)[O-])c1	.	.	-1.2	0.8	1.7	.	.
Cc1cccc(C(=O)Nc2ccc3c(c2)nc(C)n3C)c1	.	.	0.5	3.5	9.1	.	.
Clc1ccc(OCCOc2ccc(Br)nc2Br)c(Cl)c1	.	.	-1.9	-2.0	6.0	.	.
Cc1ccccc1CN1CCCCC(NC(=O)c2ccc3ccccc3c2)C1=O (configuration not stated)	.	.	-1.3	-4.9	-4.0	.	.
O=C1/C(=C/c2ccc([N+](=O)[O-])cc2)C=C(c2ccccc2)N1c1ccccc1	-21.3	1.34	0.0	1.8	0.1	.	.
Cc1ccc(C(=O)Nc2nnc(-c3ccco3)o2)cc1	34.9	1.63	-0.5	5.0	13.6*	10.2	0.3
CCOC(=O)c1sc(NC(=O)c2cc(-c3cccc(O)c3)on2)c(C(=O)OCC)c1C	-13.0	0.91	-1.7	-0.2	-3.8	.	.
O=C(OC12CCCN(C1)/C(=C/c1ccccc1)C2)c1ccc(F)cc1 (configuration not stated)	.	.	-0.7	5.1	0.6	.	.
O=C(CC1SC(N2CCCC2)=NC1=O)Nc1ccc(C(=O)Nc2ncccc2O)cc1 (configuration not stated)	.	.	0.8	2.8	37.7*	43.0*	0.2
CCCCc1ccc2nc(NC(=O)c3ccco3)sc2c1	.	.	-0.1	5.5	22.5*	19.4*	1.0
O=C(Nc1ccc2c(c1)OCO2)Nc1ccc(Br)cn1	18.2	2.07	-1.4	1.6	7.9	.	.
COc1ccc(CN=C2Nc3ccccc3CS2)cc1	200.0*	6.74*	1.2*	4.9	14.2*	17.2*	0.9
COc1ccc(-n2c(SCc3cccc4ccccc34)nnc2-c2ccccc2)cc1	.	.	-1.7	-2.7	-0.9	.	.
CN(/N=C/c1ccncc1)C1=NCCN1	.	.	-0.6	-0.7	0.4	.	.
Cc1nc2ccc(NC(=O)c3cc(Cl)ccc3F)cc2c(=O)[nH]1	.	.	-1.0	-1.5	8.8	.	.
CCOc1ccc(OCc2cccc(C(=O)N3CCCCCC3)c2)cc1	113.4	2.45	0.0	4.6	15.8*	16.4*	0.7
COc1cccc2sc(N(C)c3ccccc3)nc12	218.0*	5.75*	0.7	6.5*	13.3*	15.0*	1.0
O=C(COc1ccccc1[N+](=O)[O-])Nc1ccc(Br)cc1	.	.	0.6	3.3	16.4*	11.3*	0.4
COc1ccc2cc3cc(C(=O)N4CCCC(C)C4)oc3nc2c1 (configuration not stated)	.	.	-0.3	3.7	13.5*	16.1*	0.8
CSc1nsc(NC(=O)OCc2ccc(Cl)cc2)n1	.	.	-0.8	-0.5	1.7	.	.
CC1=C(C(=O)N(C)C)CC(CC(=O)NC2CCCCC2)C(=O)N1CCC1=CCCCC1 (configuration not stated)	.	.	-0.7	0.3	5.5	.	.
CC(=O)c1ccc([C@H](O)[C@H](C)C(=O)N(C)c2ccccc2)cc1	.	.	-0.5	-2.2	4.0	.	.
CCCc1ccc(OCc2ccc(C(=O)N/N=C/c3cccnc3)o2)cc1	.	.	-0.6	4.1	14.2*	16.6*	0.8
Cc1cc(O)ccc1Nc1cc(-c2cccc(N(C)C)c2)ncn1	.	.	0.8	5.8*	13.8*	18.1*	0.5
